# According to the supplement of paper PMC3898565:
# ± gives the uncertainty stated by the source.
# Test system: U87
# Assay: cell viability relative to vehicle control; higher = less growth inhibition (less active)
# Conditions: 10 µM; 72 h
# 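Further: viable cell number estimated from Alamar Blue fluorescence read at 560/90, part of a single-dose primary screen of an FDA-approved drug library.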
row,SMILES,cell viability [%]
1,CNC(=C[N+](=O)[O-])NCCSCc1csc(CN(C)C)n1,99.1 ± 1.3
2,CCOC(=O)OC(C)OC1=C(C(=O)Nc2ccccn2)N(C)S(=O)(=O)c2ccccc21 (centres undefined),107 ± 1.1
3,Fc1ccc([C@@H]2CCNC[C@H]2COc2ccc3c(c2)OCO3)cc1 [Paroxetine],101 ± 1.2
4,C/C=C1\[C@H]2C=C(C)C[C@]1(N)c1ccc(=O)[nH]c1C2,106.5 ± 0.73
5,COc1ccccc1OCCNCC(O)COc1cccc2[nH]c3ccccc3c12 (centres undefined) [Carvedilol],105 ± 2.2
6,CC(C)NCC(O)COc1ccc(CCOCC2CC2)cc1 (centres undefined) [Betaxolol],100.4 ± 0.2
7,OCCN1C[C@H](O)[C@@H](O)[C@H](O)[C@H]1CO,123 ± 2.4
8,Nc1ccn([C@H]2CC[C@@H](CO)O2)c(=O)n1,100 ± 2.5
9,CC(C)(C)NC(=O)[C@@H]1C[C@@H]2CCCC[C@@H]2CN1C[C@@H](O)[C@H](Cc1ccccc1)NC(=O)[C@H](CC(N)=O)NC(=O)c1ccc2ccccc2n1,96.4 ± 2.6
10,COc1cccc2c1C(=O)c1c(O)c3c(c(O)c1C2=O)C[C@@](O)(C(=O)CO)C[C@@H]3O[C@H]1C[C@H](N)[C@@H](O)[C@H](C)O1,23.3 ± 0.39
11,CCCc1nc2c(C)cc(-c3nc4ccccc4n3C)cc2n1Cc1ccc(-c2ccccc2C(=O)O)cc1,98.3 ± 2.2
12,Clc1ccccc1C(c1ccccc1)(c1ccccc1)n1ccnc1,107.5 ± 0.99
13,CC[C@@H]1C(=O)OC[C@@H]1Cc1cncn1C,101 ± 0.86
14,CN(C)CCC[C@@]1(c2ccc(F)cc2)OCc2cc(C#N)ccc21,103 ± 1.9
15,CN(C)CCOC(C)(c1ccccc1)c1ccccn1 (centres undefined) [doxylamine succinate],96.6 ± 1.2
16,COc1ccc(C(=O)NCc2ccc(OCCN(C)C)cc2)cc1OC,95.8 ± 3.2
17,Nc1nc(Cl)nc2c1ncn2[C@@H]1O[C@H](CO)[C@@H](O)[C@H]1O,90.6 ± 3
18,COC(=O)Nc1nc2cc(C(=O)c3ccc(F)cc3)ccc2[nH]1,30 ± 7.6
19,CCCCCCNC(=O)n1cc(F)c(=O)[nH]c1=O,55.1 ± 2.6
20,CC(C)/N=c1\cc2n(-c3ccc(Cl)cc3)c3ccccc3nc-2cc1Nc1ccc(Cl)cc1,51.3 ± 3

row,SMILES,cell viability [%]
1,CC(=O)N1CCN(c2ccc(OCC3COC(Cn4ccnc4)(c4ccc(Cl)cc4Cl)O3)cc2)CC1 (centres undefined) [Ketoconazole],94.3 ± 13
2,CO[C@@H]1[C@@H](O[C@@H]2O[C@H](C)[C@@H](O[C@H]3C[C@@](C)(O)[C@@H](OC(=O)CC(C)C)[C@H](C)O3)[C@H](N(C)C)[C@H]2O)[C@@H](CC=O)C[C@@H](C)[C@@H](O)/C=C/C=C/C[C@@H](C)OC(=O)C[C@H]1O,102 ± 2.2
3,COc1cc(C(=O)NS(=O)(=O)c2ccccc2C)ccc1Cc1cn(C)c2ccc(NC(=O)OC3CCCC3)cc12,104 ± 1.1
4,CC[C@H](C)C(=O)O[C@H]1CCC=C2C=C[C@H](C)[C@H](CC[C@@H]3C[C@@H](O)CC(=O)O3)[C@H]21 [mevastatin],89.1 ± 3.1
5,O=C(O)/C=C/c1ccc(Cn2ccnc2)cc1 [ozagrel],104 ± 1.2
6,CN1CCN(CCCN2c3ccccc3Sc3ccc(C(F)(F)F)cc32)CC1 [Trifluoperazine],103 ± 0.17
7,CCOC(=O)C1(CCCCCCOc2ccc(Cl)cc2)CO1 (centres undefined),106 ± 1.7
8,CC1CCN(CCCC(=O)c2ccc(F)cc2)CC1 [Metylperon],106 ± 1.2
9,CCOC(=O)C1=C(C)NC(C)=C(C(=O)OC)C1c1cccc([N+](=O)[O-])c1 (centres undefined),98.9 ± 2.8
10,CC(C)C[C@H](NC(=O)[C@@H](COC(C)(C)C)NC(=O)[C@H](Cc1ccc(O)cc1)NC(=O)[C@H](CO)NC(=O)[C@H](Cc1c[nH]c2ccccc12)NC(=O)[C@H](Cc1cnc[nH]1)NC(=O)[C@@H]1CCC(=O)N1)C(=O)N[C@@H](CCCNC(=N)N)C(=O)N1CCC[C@H]1C(=O)NNC(N)=O,101.1 ± 0.58
11,CC(C)(C)C(O)/C=C/c1ccc2c(c1)OCO2 (centres undefined) [Stiripentol],105.6 ± 0.6
12,CC#C[C@]1(O)CC[C@H]2[C@@H]3CCC4=CC(=O)CCC4=C3[C@@H](c3ccc(N(C)C)cc3)C[C@@]21C,105 ± 1.6
13,NC(N)=Nc1nc(CSCC/C(N)=N/S(N)(=O)=O)cs1,98.4 ± 9.8
14,CN1CCCC(n2nc(Cc3ccc(Cl)cc3)c3ccccc3c2=O)CC1 (centres undefined),99 ± 2.2
15,O=C(O)Cc1ccccc1Nc1c(Cl)cccc1Cl,105.9 ± 0.17
16,COc1ccccc1N1CCN(CCCNc2cc(=O)n(C)c(=O)n2C)CC1,109 ± 1.7
17,CC12CC3CC(C)(C1)CC(N)(C3)C2,123 ± 1.4
18,CC[C@]1(O)C[C@@H]2CN(CCc3c([nH]c4ccccc34)[C@@](C(=O)OC)(c3cc4c(cc3OC)N(C)[C@H]3[C@@](O)(C(N)=O)[C@H](O)[C@]5(CC)C=CCN6CC[C@]43[C@@H]65)C2)C1,24.7 ± 8.7
19,CN(C)CCCC1(c2ccc(F)cc2)OCc2cc(C#N)ccc21 (centres undefined) [Citalopram],102 ± 1.4
